{"source": "ChEMBL document CHEMBL3988442", "about": "“University of Dundee, Small-Polar-MMV Screening Library” (2021)", "note": "Screen size: about 48,000 compounds; about 13,000 (27%) showed an effect of 50% or more. Some of the results follow."}
{"tested_on": "Wolbachia pipientis", "assay": "Anti-Wolbachia Cell-Based Screen", "type": "functional", "design": "scale not given: in the data most compounds retested in dose-response had high values", "settings": "5 µM", "units": {"Percent Effect": "%"}}
{"smiles": "CCOCC1CN(C(=O)CS(C)(=O)=O)Cc2cnn(C)c21.O=C(O)C(F)(F)F", "note": "(centres undefined)", "Percent Effect": 16.84}
{"smiles": "CCc1c(C(=O)Nc2ccc(F)c(C(=O)NC)c2)cnn1CC(C)C", "Percent Effect": 115.2}
{"smiles": "CC(OCC(F)(F)F)C(=O)Nc1ccc(-n2cncn2)nc1", "note": "(centres undefined)", "Percent Effect": -8.836}
{"smiles": "Cc1cc(N2CCCN(C(=O)CSCC3CC3)CC2)ccn1", "Percent Effect": 97.17}
{"smiles": "O=C(Nc1ccc(F)cc1)C1CSCN1", "note": "(centres undefined)", "Percent Effect": 136.1}
{"smiles": "CCN1CCN(Cc2c(-c3ccco3)[nH]c3ncccc23)CC1", "Percent Effect": 126}
{"smiles": "Cc1ccc(C)c(OCc2cc(C(=O)N(C)Cc3cnn(C)c3)no2)c1", "Percent Effect": -13.61}
{"smiles": "Cc1ccc(CN2CCc3ncnc(-c4cccnc4)c3CC2)o1.O=C(O)C(F)(F)F.O=C(O)C(F)(F)F", "Percent Effect": -3.02}
{"smiles": "Cc1cc(-c2nn3c(C4CC4)nnc3s2)on1", "Percent Effect": 189.6}
{"smiles": "CN1CC(NC(=O)CCOc2cccc(Cl)c2)CC1=O", "note": "(centres undefined)", "Percent Effect": -1.154}
{"smiles": "Cc1nc(C)c(C(=O)N2CCc3c(C)cccc32)o1", "Percent Effect": -0.835}
{"smiles": "CCCc1cc(C(=O)Nc2nc(SC)ns2)n(C)n1", "Percent Effect": 129.6}
{"smiles": "COc1ncccc1CNC(=O)N(Cc1ccccc1F)C1CC1", "Percent Effect": -13.4}
{"smiles": "Cn1ccnc1CN1CCC(Cc2ccccn2)CC1", "Percent Effect": 101.7}
{"smiles": "CNC(=O)c1nc(CN2CCOC(Cc3ccc(F)cc3)C2)no1", "note": "(centres undefined)", "Percent Effect": -1.093}
{"smiles": "CCN1CC2(CC1=O)CN(C(=O)C(C)C)CCN(S(C)(=O)=O)C2", "note": "(centres undefined)", "Percent Effect": 4.611}
{"smiles": "Cc1nc(N)ncc1C(=O)N1CCCC1(C)C(=O)N(C)C", "note": "(centres undefined)", "Percent Effect": 88.37}
{"smiles": "COc1ccc(CN2CCOC3(CCCN(c4cnccn4)C3)C2)cc1.O=C(O)C(F)(F)F.O=C(O)C(F)(F)F", "note": "(centres undefined)", "Percent Effect": -2.164}
{"smiles": "Cc1noc(C)c1-c1cc(CC2CCN(C(=O)c3cc[nH]n3)C2)ncn1", "note": "(centres undefined)", "Percent Effect": 98.42}
{"smiles": "O=C(c1c(F)cccc1Br)N1CCCOCC1", "Percent Effect": -0.116}
{"smiles": "Cc1cnn(CC2CN(CC(=O)N(C)Cc3cccs3)CCO2)c1", "note": "(centres undefined)", "Percent Effect": -3.9}
{"smiles": "CCN1CCOCC12CCN(C(=O)C1CCCC1)CC2.O=C(O)C(F)(F)F", "Percent Effect": 72.95}
{"smiles": "CCN(Cc1cnc(-c2ccccn2)nc1)C1CCS(=O)(=O)C1", "note": "(centres undefined)", "Percent Effect": -5.567}
{"smiles": "CC(=O)N1CCCC1c1ccc(CN2CCOCC2)cn1", "note": "(centres undefined)", "Percent Effect": 123.1}
{"smiles": "CCC1CN(C(=O)COc2ccc(C(=O)NC3CC3)cc2)CCO1", "note": "(centres undefined)", "Percent Effect": -23.61}
{"smiles": "CCN(CC)Cc1cc(=O)n2c(n1)CN(C(=O)c1ccnnc1)CCC2.O=C(O)C(F)(F)F", "Percent Effect": 96.84}
{"smiles": "O=C(c1cscn1)N1CCC(Cc2cnc3[nH]ccc3c2)C1", "note": "(centres undefined)", "Percent Effect": 91.07}
{"smiles": "O=C(N[C@@H]1CN(c2ncccn2)C[C@@H]2CCCO[C@@H]21)c1ccnnc1.O=C(O)C(F)(F)F", "Percent Effect": -7.292}
{"smiles": "COCCN(Cc1nc2c(cnn2C)c(=O)[nH]1)Cc1ccco1", "Percent Effect": 0.2947}
{"smiles": "CCN(C)S(=O)(=O)N1CCC(C(O)c2ccc(F)cc2)CC1", "note": "(centres undefined)", "Percent Effect": -5.224}
{"smiles": "Cc1ccc(NC(=O)NC(C)c2nc[nH]n2)cc1", "note": "(centres undefined)", "Percent Effect": -1.45}
{"smiles": "CC(C)[C@@H]1CN(c2ncc(F)cn2)C[C@H]1NC(=O)N(C)C", "Percent Effect": 70.99}
{"smiles": "CCOCCNC(=O)c1cc(COc2cncc(Cl)c2)on1", "Percent Effect": -4.955}
{"smiles": "Cc1nn(C)c(C)c1CNCc1ccc(N2CCOCC2)nc1.Cl", "Percent Effect": -2.34}
{"smiles": "c1cnc(N2CCN(Cc3nnnn3C3CC3)CC2)nc1", "Percent Effect": -20.27}
{"smiles": "COc1ccccc1S(=O)(=O)Nc1ccc2c(C(=O)O)c[nH]c2c1", "Percent Effect": -5.607}
{"smiles": "Cc1csc(CN(C)CCOc2ccccc2)n1", "Percent Effect": -0.03273}
{"smiles": "CCOc1cccc(C(C)NCc2ccc(OC)c(OC)c2OC)c1", "note": "(centres undefined)", "Percent Effect": 2.292}
{"smiles": "O=C(O)C(F)(F)F.O=C(c1cccnc1)N1CCOC2(COCCN(c3cncnc3)C2)C1", "note": "(centres undefined)", "Percent Effect": -2.912}
{"smiles": "CN1CCC(O)(CCNC(=O)[C@@]23CNC[C@@H]2CN(C2CCCC2)C3)CC1", "Percent Effect": -8.037}
{"smiles": "O=C(c1ccc(-n2ccnc2)cc1)N1CCN(c2cnccn2)CC1", "Percent Effect": 1.028}
{"smiles": "Cc1nc(CNC(C(=O)N2CCOCC2)C(C)C)no1", "note": "(centres undefined)", "Percent Effect": -7.712}
{"smiles": "Cc1cccc2[nH]c(C3CCN(C(=O)c4cnc[nH]c4=O)CC3)nc12", "Percent Effect": -11.79}
{"smiles": "CC(C)Cc1noc(CN2CCCN(C(=O)c3ccccc3Cl)CC2)n1", "Percent Effect": -15.62}
{"smiles": "CN1CCOC(C)(C(=O)Nc2nc(C(C)(C)C)cs2)C1", "note": "(centres undefined)", "Percent Effect": 82.99}
{"smiles": "Cc1cc(CNC(=O)CCc2c(C)nc3cc(O)nn3c2C)no1", "Percent Effect": 92.65}
{"smiles": "CN(C(=O)CN1CCCC1Cc1ccccc1)c1ccccc1", "note": "(centres undefined)", "Percent Effect": 21.48}
{"smiles": "c1ncn(Cc2ccc(CNCc3ccc4c(c3)OCCO4)cc2)n1", "Percent Effect": 118.2}
{"smiles": "COCCn1ccc2cc(NC(=O)COC)ccc21", "Percent Effect": 1.286}
{"smiles": "COc1ccc2c(ccn2CCC(=O)Nc2n[nH]c(C(C)C)n2)c1", "Percent Effect": 80.39}
{"smiles": "CS(=O)(=O)N1CC[C@@H]2[C@@H](CCC(=O)N2CCC2=CCCCC2)C1", "Percent Effect": -15.08}
{"smiles": "Cc1cc(C)n(C2CCCN(C(=O)CCCNc3ncccn3)C2)n1", "note": "(centres undefined)", "Percent Effect": 16.33}
{"smiles": "COc1nn(C)c2c1CCCN(C(=O)c1cccc(C)n1)C2.O=C(O)C(F)(F)F", "Percent Effect": 98.8}
{"smiles": "COc1ccccc1CC(=O)NS(C)(=O)=O", "Percent Effect": -0.264}
{"smiles": "CC(C)CN1CCC(C(=O)NCCNC(=O)c2ccccc2)CC1", "Percent Effect": 10.43}
{"smiles": "Cc1nc(CC(C)C)sc1C(=O)N1CCC1", "Percent Effect": -0.1519}
{"smiles": "Cc1cc(C(=O)N(C)CC(F)(F)C(F)(F)F)ccc1-n1cncn1", "Percent Effect": -4.765}
{"smiles": "CC(=O)c1cccc(S(=O)(=O)N2CCC(c3n[nH]c(C)n3)CC2)c1", "Percent Effect": -14.04}
{"smiles": "CCC(C(=O)N1CCCN(CCN(C)C)CC1)N1CCCC1=O", "note": "(centres undefined)", "Percent Effect": -2.353}
{"smiles": "CNC(=O)c1nc2c(s1)CCN(C(=O)c1ccc(OC)cc1)CC2", "Percent Effect": -5.332}
{"smiles": "CSCCC(O)C(=O)N1CCCN(Cc2ccc(F)cc2)CC1", "note": "(centres undefined)", "Percent Effect": 20.52}
{"smiles": "CCc1nc(CCNC(=O)NC2CCC(=O)N(C)C2)sc1C", "note": "(centres undefined)", "Percent Effect": -4.769}
{"smiles": "Cc1cc(CN2CCCC(Cn3cncn3)C2)no1", "note": "(centres undefined)", "Percent Effect": 117}
{"smiles": "NC(=O)C1CN(C(=O)NCC2(c3ccc(F)cc3)CCC2)CCO1", "note": "(centres undefined)", "Percent Effect": 2.915}
{"smiles": "O=C(C1CCCC1)N1CCCC(c2cccc(-n3ccnc3)n2)C1", "note": "(centres undefined)", "Percent Effect": 109.1}
{"smiles": "Cc1ccc2c(c1)N(C(=O)C1CCCOC1)CCC2", "note": "(centres undefined)", "Percent Effect": 0.6184}
{"smiles": "O=C(NCCc1nncn1C1CC1)C1SCCc2ccccc21", "note": "(centres undefined)", "Percent Effect": -2.915}
{"smiles": "CCS(=O)(=O)NCC1OCCc2cn(CCOC)nc21", "note": "(centres undefined)", "Percent Effect": -0.9126}
{"smiles": "CS(=O)(=O)NCC1CCCN(C(=O)COCc2ccccc2)C1", "note": "(centres undefined)", "Percent Effect": -4.256}
{"smiles": "Cn1cccc1C(=O)N1CCC(c2nnc(Cn3ccnc3)n2C)CC1", "Percent Effect": 89.43}
{"smiles": "CC1(C)[C@H](Cc2cc(CO)on2)C[C@@H]1NCc1ccc(CO)o1", "Percent Effect": -1.541}
{"smiles": "CN(C)C(=O)c1noc2c1CN(C(=O)CCCN1CCCCC1)CC2", "Percent Effect": -13.23}
{"smiles": "Cc1ccc2c(c1)CN(C(=O)C1CCCCC1)C(CN(C)C)CO2.Cl", "note": "(centres undefined)", "Percent Effect": -7.003}
{"smiles": "CCCn1cc(-c2ccnc(NC3CCc4ccccc4C3)n2)c(C)n1", "note": "(centres undefined)", "Percent Effect": 0.5444}
{"smiles": "COc1ccc2cc(C(=O)N3CCCCC3CC(N)=O)[nH]c2c1", "note": "(centres undefined)", "Percent Effect": -6.391}
{"smiles": "Cn1ncnc1NCc1ccc(Br)cc1", "Percent Effect": 79.22}
{"smiles": "CN(Cc1cccc(OC(F)(F)F)c1)C(=O)c1ccncc1F", "Percent Effect": 3.384}
{"smiles": "CC(CC(=O)Nc1ncn(CC(=O)N2CCCCCC2)n1)C1CC1", "note": "(centres undefined)", "Percent Effect": 14.79}
{"smiles": "Fc1cnc(NCC2Cn3nnc(-c4ccccc4)c3CO2)nc1", "note": "(centres undefined)", "Percent Effect": -26.66}
{"smiles": "CNC(=O)N1CCC2(CC1)CC[C@@]1(C(=O)NC)CN(S(C)(=O)=O)C[C@@H]21", "Percent Effect": 99.51}
{"smiles": "COCC1CCN(S(=O)(=O)N2C[C@@H](C)[C@](O)(C3CC3)C2)CC1", "Percent Effect": -6.27}
{"smiles": "CC(C)n1nc2c(cc1=O)CN(c1nc3ccccc3s1)CC2", "Percent Effect": 8.102}
{"smiles": "Cc1nc(C)n(CC2CCCN2CC(=O)N(C)Cc2ccc(C)o2)n1", "note": "(centres undefined)", "Percent Effect": 1.913}
{"smiles": "CS(=O)(=O)NCc1noc2c1CN(C(=O)C1CC1)CC2", "Percent Effect": 103.2}
{"smiles": "CCc1nc(CN(C)C2CCN(CC(=O)N3CCOCC3)C2)no1", "note": "(centres undefined)", "Percent Effect": 114.4}
{"smiles": "CCN(CC1CCCO1)C(=O)Nc1ccc(OC)c(C)c1", "note": "(centres undefined)", "Percent Effect": 118.7}
{"smiles": "CCNc1ccnc(NCC2CNCCO2)n1", "note": "(centres undefined)", "Percent Effect": -11.04}
{"smiles": "c1cc(-c2cnc(NC3CC3)nc2[C@@H]2CCCO2)ccn1", "Percent Effect": 175.9}
{"smiles": "CCc1nc(C)c(C(C)N(C)CCOC)s1", "note": "(centres undefined)", "Percent Effect": -4.092}
{"smiles": "c1cc(-c2nc3c(c(NCCn4ccnn4)n2)CCNCC3)ccn1", "Percent Effect": -0.7039}
{"smiles": "CC(C)CCC(C)NC(=O)Nc1ccccn1", "note": "(centres undefined)", "Percent Effect": 3.296}
{"smiles": "CN(Cc1nncn1C)c1nccc(N2CCC(O)CC2)n1", "Percent Effect": 2.442}
{"smiles": "COc1ccccc1C(=O)N1CC2(COC(C)(C)OC2)C1", "Percent Effect": -9.843}
{"smiles": "CCC(=O)N1CCN(C(=O)c2ccc(OC)o2)[C@H]2CS(=O)(=O)C[C@H]21", "Percent Effect": 0.8171}
